JMJD2A Tudor: qHTS Assay for Inhibitors of JMJD2A-Tudor Domain; Lysine-specific demethylase 4A (Homo sapiens), O75164; AlphaScreen JMJD2A-Tudor / H3K4me3 peptide binding; Potency, µM (highest dose often 114 µM), hits mostly inhibitors; actives 4.4% (n = 390,000); also: nearly all actives have a fitted effect of over 50% in size
Six1-Eya2 blk: qHTS Assay for Inhibitors of the Six1/Eya2 Interaction | Homeobox protein SIX1 (Homo sapiens) + Protein phosphatase EYA2 (Homo sapiens), … | AlphaScreen GST-Six1/His-Eya2 binding, biochemical; stronger effect = lower value | activity change, % (concentration not given with the values) | actives 0.56% (n = 360,000) | AID 651725, 2012; in the data active = activity change below about -65%; inconclusive = mostly about -30% to -63%
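AlphaScreen with GST-Six1 and His-Eya2 (5X mix: 250 nM and 500 nM), glutathione donor and nickel acceptor beads; buffer 50 mM Tris pH 8.0, 300 mM NaCl, 1 mM TCEP; 1 h at 37 C in the dark.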
CtBP-E1A inh: qHTS Assay for Inhibitors of the CtBP/E1A Interaction | actives 0.49% (n = 340,000) | CtBP / adenovirus E1A interaction (AlphaScreen) | AID 651724, 2012 | AlphaScreen GST-E1A/His-CtBP binding, 1536-well; stronger effect = lower value | activity change, % (test concentration not listed); in the data active = activity change below about -65%; inconclusive = mostly about -30% to -63%
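GST-E1A and His-tagged CtBP (125 nM each as 5X stock) were preincubated with pin-transferred compound for 2 h at 37 °C in the dark, then glutathione donor and nickel acceptor beads were added for 1 h before AlphaScreen reading.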
BAZ2B inh: qHTS Assay for Inhibitors of BAZ2B; AlphaScreen BAZ2B-H3K14Ac peptide displacement; Potency, µM (highest dose often 114 µM), hits mostly inhibitors; actives 4.4% (n = 360,000); also: nearly all actives have a fitted effect of over 60% in size
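Multi-concentration screen (max 110 uM) measuring displacement of acetylated histone H3 peptide from BAZ2B by AlphaScreen, using 50 nM protein, 50 nM peptide and 10 ug/mL streptavidin donor plus Ni-chelate acceptor beads.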
HP1b binding inh: HTS for Inhibitors of HP1-beta Chromodomain Interactions with Methylated Histone Tails | Chromobox protein homolog 1 (Homo sapiens), P83916 | AlphaScreen HP1-beta / biotin-H3K9me3 peptide binding | Potency, µM (highest dose often 114 µM), most hits filed as inhibitors | actives 0.56% (n = 390,000); also: nearly all actives have a fitted effect of over 70% in size
Target sequence (P83916 whole entry, looked up): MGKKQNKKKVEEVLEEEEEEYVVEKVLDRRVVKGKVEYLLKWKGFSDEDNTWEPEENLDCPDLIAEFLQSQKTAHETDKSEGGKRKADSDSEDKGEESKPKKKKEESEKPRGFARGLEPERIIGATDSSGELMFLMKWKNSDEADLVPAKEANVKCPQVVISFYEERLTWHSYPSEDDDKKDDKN
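Compound inhibition of the preformed complex between 50 nM HP1-beta and 50 nM biotinylated H3K9me3 peptide was read by AlphaScreen. Buffer was PBS pH 7.4 with 0.01% Tween-20. Incubations ran 30 min at room temperature, with 10 ug/mL donor/acceptor beads.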
G9a inh: qHTS Assay for Inhibitors of Histone Lysine Methyltransferase G9a; G9a H3K9 monomethylation, AlphaScreen, 2 h; actives 8.8% (n = 350,000); Histone-lysine N-methyltransferase EHMT2 (Homo sapiens), Q96KQ7; AID 504332, 2011; Potency, µM (series often up to 102 µM), most hits filed as inhibitors; also: nearly all actives have a fitted effect of over 75% in size
Target sequence (Q96KQ7 913-1193 limits assumed): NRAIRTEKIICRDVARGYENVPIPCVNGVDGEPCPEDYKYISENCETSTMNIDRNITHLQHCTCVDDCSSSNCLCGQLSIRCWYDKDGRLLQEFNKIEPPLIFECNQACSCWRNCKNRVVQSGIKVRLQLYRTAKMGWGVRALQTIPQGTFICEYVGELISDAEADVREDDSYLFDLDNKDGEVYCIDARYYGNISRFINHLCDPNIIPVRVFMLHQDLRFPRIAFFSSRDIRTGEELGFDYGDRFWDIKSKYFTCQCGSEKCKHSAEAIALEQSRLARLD
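Chemiluminescent proximity detection of H3K9 monomethylation, read after 10 min bead incubation in the dark. Reaction: 20 nM G9a, 500 nM biotin-H3K9 peptide, 20 uM SAM cofactor, 2 h, room temperature, following 15 min enzyme-compound preincubation.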
Of the large screens only hits and unclear results are named; the others gave an inactive call. This is a sample that favours compounds with a hit; in the whole collection about 10% have one here. Unless noted, calls follow the shape of the dose curve; as a rule, active = well fitted inhibition curve with a large enough effect; inconclusive = small, poorly fitted or top-dose-only effect; inactive = no such curve, though single readings can be large or run the other way.

COc1cccc(-c2nc(N3CCN(C)CC3)c3ccccc3n2)c1O	JMJD2A Tudor inconclusive, Six1-Eya2 blk inconclusive, CtBP-E1A inh inconclusive, BAZ2B inh inconclusive, G9a inh inconclusive
Cn1c(NN)nc2c1c(=O)n(Cc1ccccc1)c(=O)n2C	BAZ2B inh inconclusive, G9a inh 28µM
O=C(CNCc1ccccc1Cl)Nc1ccc(C(=O)N2CCCCC2)cc1	JMJD2A Tudor inconclusive, BAZ2B inh 22µM, HP1b binding inh inconclusive, G9a inh 5.6µM
CCN(CC(=O)Nc1ccc(NC(C)=O)cc1)C(=O)CCCN1C(=O)c2ccccc2C1=O	G9a inh inconclusive
ClC1=CN(C2=NCCC2)CC1	none (no result: JMJD2A Tudor, BAZ2B inh, HP1b binding inh, G9a inh)
COc1ccc(Cl)cc1-c1n[nH]c(=S)n1C1CCCCC1	JMJD2A Tudor 35µM, G9a inh 1.4µM
O=C(NC1CCCCC1)C(c1ccc(-c2ccccc2)cc1)n1c(=O)c(-c2ccco2)nc2ccccc21 (centres undefined)	none (no result: JMJD2A Tudor, BAZ2B inh, HP1b binding inh, G9a inh)
CC(=O)c1cccc(OCc2cc(C(=O)N3C[C@H]4CC[C@H]3C4)no2)c1	none
NC(c1csc(Nc2ccc(C(=O)c3ccccc3)cc2)n1)C1CCCCC1 (centres undefined)	none (no result: JMJD2A Tudor, BAZ2B inh, HP1b binding inh, G9a inh)
Cc1ccc(-n2c(C3CC3c3ccc(Cl)cc3)n[nH]c2=S)cc1 (centres undefined)	G9a inh 2µM
COCc1cc(=O)[nH]c(Nc2nc3ccccc3o2)n1	JMJD2A Tudor 79µM, Six1-Eya2 blk -74, CtBP-E1A inh -85, BAZ2B inh 40µM
Cc1ccc(N/N=C2/CCCNC2=O)cc1	JMJD2A Tudor inconclusive, HP1b binding inh inconclusive, G9a inh 25.1µM
CCOc1ccc(OCC)c(NC(=O)Cn2cccc2)c1	none
CCOc1cc2[nH]c(=S)n(CC3CCCO3)c(=O)c2cc1OCC (centres undefined)	JMJD2A Tudor inconclusive, G9a inh inconclusive
COc1cccc(Cn2c(C)c(CNC3CCCCC3)c(C(=O)O)c2C)c1	none (no result: Six1-Eya2 blk, CtBP-E1A inh)
COc1cc(OC)cc(C(=O)NC(C(=O)Nc2ccc(N3CCOCC3)cc2)C(C)C)c1 (centres undefined)	G9a inh 50µM
Cc1ccc(C(=O)Oc2ccccc2N2C(=O)C3C4CCC(C4)C3C2=O)cc1 (centres undefined)	none
CCOc1ccc(N2C(=O)CC(N3CCN(C(=O)CN4CCCC4)CC3)C2=O)cc1 (centres undefined)	G9a inh inconclusive
O=C(Nc1ccc(F)cc1)C1=CC(=O)N2CCN=C2S1	BAZ2B inh inconclusive, G9a inh 1µM (no result: JMJD2A Tudor, Six1-Eya2 blk, CtBP-E1A inh, HP1b binding inh)
O=C1Nc2ccccc2N(C(=O)c2ccc(-c3ccccc3)cc2)C1c1nc2ccccc2[nH]1 (centres undefined)	none (no result: JMJD2A Tudor, BAZ2B inh, HP1b binding inh, G9a inh)
O=C(O)C1Nc2c(Cl)cc(Cl)c(Cl)c2C2C=CCC12 (centres undefined)	JMJD2A Tudor 56µM, HP1b binding inh inconclusive (no result: CtBP-E1A inh, BAZ2B inh, G9a inh)
Cc1ccccc1-n1c(SCc2c(C)noc2C)nnc1-c1cccnc1	G9a inh 40µM
COc1ccc(NC(=O)/C(=C\c2ccc(F)cc2)NC(=O)c2ccco2)cc1	none
C=CCn1c(C)cc(C(=O)COc2ccc(N(C)S(=O)(=O)c3ccc(NC(C)=O)cc3)cc2)c1C	none (no result: BAZ2B inh, G9a inh)
CN(C)c1ccc(NC(=O)C2CCCN(S(=O)(=O)c3ccccc3)C2)cc1 (centres undefined)	BAZ2B inh inconclusive, G9a inh 8.9µM
Oc1ccc(-c2n[nH]c(=S)n2Cc2ccco2)cc1	JMJD2A Tudor 3.5µM, G9a inh 2.8µM
COc1ccc(C(=O)NC(=S)NNC(=O)c2ccc(NC(=O)C(C)C)cc2)cc1	JMJD2A Tudor inconclusive, G9a inh 4.5µM
O=C(N/N=C/c1ccc(O)c(Br)c1)c1cc2c(ccc3ccccc32)o1	none
CCN(C(=O)COC(=O)/C=C/c1c(C)nn(-c2ccccc2)c1C)C1CCS(=O)(=O)C1 (centres undefined)	CtBP-E1A inh -71
COCCCNCCCOc1ccc(Cl)cc1Br	JMJD2A Tudor 0.89µM, BAZ2B inh inconclusive, HP1b binding inh inconclusive, G9a inh inconclusive
Cc1ccccc1SCC(=O)OCC(=O)Nc1ccc(N(C)C)cc1	JMJD2A Tudor 45µM, BAZ2B inh 40µM, HP1b binding inh inconclusive, G9a inh 13µM
Cc1ccc2c(c1)N(C(=O)CSc1nncn1C)C(C)(C)c1ssc(=S)c1-2	JMJD2A Tudor 79.4µM, Six1-Eya2 blk inconclusive, CtBP-E1A inh inconclusive, G9a inh 14.1µM (no result: BAZ2B inh)
O=C(Cc1ccc2c(c1)CCCC2)Nc1ccc2ccccc2c1	HP1b binding inh inconclusive, G9a inh 7.1µM
N=C1C(c2ccccc2)=C(O)CN1c1cccc(S(=O)(=O)N2CCOCC2)c1	JMJD2A Tudor 20µM
CCc1nnc(NC(=O)C2CCCN2S(=O)(=O)c2ccc(C)cc2)s1 (centres undefined)	none
CC(=O)Oc1ccc(N2C(=O)[C@@H]3[C@H](C2=O)[C@H]2c4ccccc4C=NN2[C@@H]3C(C)=O)cc1	Six1-Eya2 blk inconclusive, CtBP-E1A inh inconclusive, G9a inh inconclusive

Screens: PubChem BioAssay, National Center for Advancing Translational Sciences (NCATS)
